Compound activity deposited in PubChem by National Center for Advancing Translational Sciences (NCATS).
Only some compounds are listed: those with a hit (about 18% of all), similar ones and a draw of the others.
GCN5L2 inh – blocks human GCN5L2 histone acetyltransferase; Q92830; GCN5L2 HAT assay, ThioGlo1 CoA-SH fluorescence; Potency, µM (highest dose often 58.9 µM), most hits filed as inhibitors; 390,000 compounds, 0.21% hits; AID 504327
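Compounds, pin-transferred from DMSO stocks, meet 20nM GCN5L2 for 15 min before the reaction begins with H3(1-25) peptide (75uM) and acetyl-CoA (70uM). Thiol-reactive ThioGlo1 reports CoA release over 20 min at room temperature.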
VDR inhibitor – inhibitors of human vitamin D receptor; VDR-SRC2-3 peptide fluorescence polarization, 2 h; Potency, µM, hits mostly inhibitors; 400,000 compounds, 0.93% hits
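The screen uses fluorescence polarization to detect compounds that interfere with recruitment of the SRC2-3 coactivator peptide to VDR; plates are read after 2 h at room temperature.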
TDP1 block – inhibitors of human tyrosyl-DNA phosphodiesterase TDP1; recombinant TDP1, AlphaScreen DNA substrate cleavage; Potency, µM (top dose mostly 130 µM), usual class: inhibitors; 350,000 compounds, 0.28% hits; AID 485290; further: nearly all actives have a fitted effect of over 40% in size
Target sequence (Q9NUW8 whole entry, looked up): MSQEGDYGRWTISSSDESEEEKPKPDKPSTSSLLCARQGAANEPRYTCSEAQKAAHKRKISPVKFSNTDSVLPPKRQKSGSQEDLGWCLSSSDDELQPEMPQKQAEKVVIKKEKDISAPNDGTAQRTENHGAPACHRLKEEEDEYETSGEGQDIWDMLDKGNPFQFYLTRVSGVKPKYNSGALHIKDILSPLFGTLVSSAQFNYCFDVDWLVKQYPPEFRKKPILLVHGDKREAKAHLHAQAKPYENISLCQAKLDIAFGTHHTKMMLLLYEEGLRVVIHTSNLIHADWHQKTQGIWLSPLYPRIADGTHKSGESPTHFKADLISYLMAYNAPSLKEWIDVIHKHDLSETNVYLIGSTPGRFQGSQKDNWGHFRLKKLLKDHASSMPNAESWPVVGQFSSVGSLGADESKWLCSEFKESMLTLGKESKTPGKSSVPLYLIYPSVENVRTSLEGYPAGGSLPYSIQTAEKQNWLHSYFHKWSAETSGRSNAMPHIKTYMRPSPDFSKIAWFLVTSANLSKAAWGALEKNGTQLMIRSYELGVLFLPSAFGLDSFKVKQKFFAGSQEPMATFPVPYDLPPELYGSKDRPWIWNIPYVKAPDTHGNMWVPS
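Compounds were preincubated with Tdp1 (1 nM final) for 15 min at room temperature before substrate (15 nM final) started a 5 min reaction; beads (10 ug/ml final) were then added for 10 min before AlphaScreen detection.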
PLK1 PBD inh – PLK1 (human) polo-box domain binding inhibition | P53350 | Plk1 PBD binding of FITC phosphopeptide, fluorescence polarization | Potency, µM, most hits filed as inhibitors | 360,000 compounds, 2.8% hits; further: series mostly up to about 57 µM; nearly all actives have a fitted effect of over 65% in size
DT40 TDP1 CPT – DT40-hTDP1 cell growth loss with CPT | 420,000 compounds, 12% hits | chicken DT40 Tdp1-/-;hTDP1 cells + 20 nM CPT, ATP luminescence, 48 h | Potency, µM (highest dose often 46.2 µM), hits mostly inhibitors; further: nearly all actives have a fitted effect of over 55% in size
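Chicken DT40 Tdp1-/- cells stably complemented with human TDP1 were seeded at 400 cells/well in medium containing 20 nM camptothecin, exposed to pin-transferred compounds, and grown at 37 °C for at least 48 hr. Viability was read as ATP luminescence.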
DT40 TDP1 no CPT – qHTS for Inhibitors of human tyrosyl-DNA phosphodiesterase 1 (TDP1): qHTS in cells in absence of CPT; DT40 Tdp1-/- hTDP1 cells, no CPT, ATP luminescence, 48 h; Potency, µM (top dose mostly 46.2 µM), actives largely listed as inhibitors; 420,000 compounds, 15% hits; AID 686978, 2013; further: nearly all actives have a fitted effect of over 55% in size
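Luminescent ATP content (CellTiter-Glo) served as the growth readout. Knockout chicken DT40 cells expressing human TDP1 were exposed to compounds without camptothecin for a minimum 48 hr at 37 °C.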
A number is an active result; [ ] = another dose, or the depositor's remark. The call rests on the fitted dose curve; in most records, active means well fitted curve in the direction sought with a large enough effect; inconclusive means small, poorly fitted or top-dose-only effect, or another doubt; inactive means no such curve, though single readings can be large; an effect the other way counts as inactive or inconclusive.

`COc1ccccc1CNC(=O)c1ccc2c(c1)N(Cc1cc(C)ccc1C)C(=O)c1ccccc1S2` gave GCN5L2 inh inactive, VDR inhibitor inactive, TDP1 block inactive, DT40 TDP1 CPT 9.2µM and DT40 TDP1 no CPT 9.2µM.
`COc1ccc(-c2nc(S(=O)(=O)c3ccc(C)cc3)c(N3CCCCC3)o2)cc1` gave GCN5L2 inh inactive, VDR inhibitor 89.1µM, DT40 TDP1 CPT inactive and DT40 TDP1 no CPT inconclusive.
S=c1[nH]nc(-c2ccc(Br)cc2)n1Cc1ccccc1 was read as GCN5L2 inh inactive, VDR inhibitor inconclusive, TDP1 block inactive, PLK1 PBD inh 12µM, DT40 TDP1 CPT inconclusive and DT40 TDP1 no CPT inconclusive.
Screening CCOc1ccccc1C(=O)N1CCN(c2cccc(Cl)c2)CC1 returned GCN5L2 inh inactive, VDR inhibitor inactive, TDP1 block inactive, PLK1 PBD inh inactive, DT40 TDP1 CPT 0.0366µM and DT40 TDP1 no CPT 0.164µM.
O[C@@H]([C@H](O)[C@@H](O)CBr)[C@@H](O)CBr was read as TDP1 block inactive.
Cc1ccc(NC(=O)c2cncc(Br)c2)nc1 was read as GCN5L2 inh inactive, VDR inhibitor inactive, TDP1 block inactive, PLK1 PBD inh inactive, DT40 TDP1 CPT inactive and DT40 TDP1 no CPT inactive.
For COc1cccc(NC(=O)CSC2=Nc3ccccc3C3=NC(CC(=O)NCc4ccccc4OC)C(=O)N23)c1 (configuration not stated) the results were GCN5L2 inh inactive, VDR inhibitor inactive, TDP1 block inactive, DT40 TDP1 CPT inconclusive and DT40 TDP1 no CPT inconclusive.
`Cc1ccc(S(=O)(=O)ON2C(=O)c3cccc4cccc(c34)C2=O)cc1` gave GCN5L2 inh inactive, VDR inhibitor inactive, TDP1 block inactive, PLK1 PBD inh inactive, DT40 TDP1 CPT inconclusive and DT40 TDP1 no CPT 16µM.
CCOC(=O)N1CCN(C(=O)CN(c2cccc(Cl)c2)S(=O)(=O)c2ccccc2)CC1 was read as GCN5L2 inh inactive, VDR inhibitor inactive, DT40 TDP1 CPT inactive and DT40 TDP1 no CPT inconclusive.
NC(=O)Nc1cccc2ccccc12 was read as GCN5L2 inh inactive, VDR inhibitor inactive, TDP1 block inactive, PLK1 PBD inh inactive, DT40 TDP1 CPT inactive and DT40 TDP1 no CPT inactive.
For COc1ccc(OC)c(NS(=O)(=O)c2ccc3c(c2)CCCN3C(=O)C2CCC2)c1 the results were GCN5L2 inh inactive, VDR inhibitor inactive, TDP1 block inactive, DT40 TDP1 CPT 23.1µM and DT40 TDP1 no CPT inconclusive.
`COc1cc(SC)ccc1C(=O)Nc1ccc(Br)cn1` gave GCN5L2 inh inactive, VDR inhibitor inactive, TDP1 block inactive, PLK1 PBD inh inactive, DT40 TDP1 CPT inconclusive and DT40 TDP1 no CPT 13µM.
`CC(C)(C)OC(=O)C[C@H]1C/C=C\C[C@@H](CC(=O)N[C@H](CO)Cc2ccccc2)C(=O)NC[C@H](c2ccccc2)OC1=O` gave GCN5L2 inh inactive, VDR inhibitor inactive, TDP1 block inactive, PLK1 PBD inh inactive, DT40 TDP1 CPT inconclusive and DT40 TDP1 no CPT 23µM.
Screening COc1ccc(C(NC(=O)C2CCN(CCOc3ccc(F)cc3)CC2)c2cccs2)cc1 (configuration not stated) returned PLK1 PBD inh inactive, DT40 TDP1 CPT inconclusive and DT40 TDP1 no CPT inconclusive.
Screening CCOc1ccc2c(c1)c(=O)c(C(=O)c1ccc(CC)cc1)cn2CC(=O)Nc1ccc2c(c1)OCCO2 returned GCN5L2 inh inactive, VDR inhibitor inactive, TDP1 block inactive, DT40 TDP1 CPT inconclusive and DT40 TDP1 no CPT inconclusive.
Screening Brc1ccc(C2=NC(Cc3ccccc3)CO2)cc1 (configuration not stated) returned GCN5L2 inh inactive, VDR inhibitor inactive, TDP1 block inactive, PLK1 PBD inh inactive, DT40 TDP1 CPT inactive and DT40 TDP1 no CPT inactive.
`COc1ccccc1OC(C)C(=O)N1CC(=O)Nc2ccccc21` (configuration not stated) gave GCN5L2 inh inactive, VDR inhibitor inactive, TDP1 block inactive, PLK1 PBD inh inactive, DT40 TDP1 CPT inactive and DT40 TDP1 no CPT inactive.
For Cc1ccc(-n2ccnc2SCC(=O)N(CC(C)C)C2CCS(=O)(=O)C2)c(C)c1 (configuration not stated) the results were GCN5L2 inh inactive, VDR inhibitor inconclusive, TDP1 block inactive, PLK1 PBD inh 11µM, DT40 TDP1 CPT inconclusive and DT40 TDP1 no CPT 18µM.
Screening O=c1c(Cl)cc(Cl)nn1-c1ccccc1 returned GCN5L2 inh inactive, VDR inhibitor inactive, TDP1 block inactive, PLK1 PBD inh inactive, DT40 TDP1 CPT 2.1µM and DT40 TDP1 no CPT 1.5µM.
Screening Cc1cc(=O)oc2cc(O[C@@H]3O[C@H](CO)[C@@H](O)[C@H](O)[C@H]3O)ccc12 returned GCN5L2 inh inactive, VDR inhibitor inactive, PLK1 PBD inh inactive, DT40 TDP1 CPT inactive and DT40 TDP1 no CPT inactive.
`COc1ccc(NC(=O)CS(=O)(=O)c2ccc(F)cc2)cc1` gave GCN5L2 inh inactive, VDR inhibitor inactive, PLK1 PBD inh inactive, DT40 TDP1 CPT inactive and DT40 TDP1 no CPT inactive.
Screening COc1ccc(-c2nc(/C=C3\C(C)=Nc4ccccc43)c(O)o2)cc1 returned GCN5L2 inh inactive, VDR inhibitor inactive, TDP1 block inactive, PLK1 PBD inh inactive, DT40 TDP1 CPT 6.5µM and DT40 TDP1 no CPT 12µM.
Screening O=C(CSc1ncc2c(n1)-c1cc(Cl)ccc1N(Cc1ccccc1F)S2(=O)=O)Nc1cccc(C(F)(F)F)c1 returned GCN5L2 inh inactive, VDR inhibitor inactive, TDP1 block inactive, DT40 TDP1 CPT 18µM and DT40 TDP1 no CPT inconclusive.
Screening O=C(Nc1ccccc1N1CCN(C(=O)c2ccccc2)CC1)c1ccc([N+](=O)[O-])o1 returned GCN5L2 inh inactive, VDR inhibitor inactive, TDP1 block inactive, PLK1 PBD inh inactive, DT40 TDP1 CPT 21µM and DT40 TDP1 no CPT 15µM.
Cc1nn(CCCC(=O)Nc2cc(C(F)(F)F)ccc2Cl)c(=O)c2c1sc1ccccc12 was read as GCN5L2 inh inactive, VDR inhibitor inactive, TDP1 block inactive, DT40 TDP1 CPT inactive and DT40 TDP1 no CPT inactive.
For C[C@@H]1CCC2[C@@H](C)[C@@H](O)O[C@@H]3O[C@@]4(C)CC[C@@H]1[C@@]23OO4 (some centres not stated) the results were GCN5L2 inh inactive, VDR inhibitor inactive, TDP1 block inactive, DT40 TDP1 CPT 0.0411µM and DT40 TDP1 no CPT 0.0944µM.
COc1ccc(CCNC(=O)CCCn2c(=O)c3ccccc3n(CC(=O)Nc3ccccc3C)c2=O)cc1OC was read as GCN5L2 inh inactive, VDR inhibitor inactive, TDP1 block inactive, DT40 TDP1 CPT inactive and DT40 TDP1 no CPT inactive.
Screening O=C(CC1Sc2ccccc2NC1=O)NCc1ccc(Cl)cc1 (configuration not stated) returned GCN5L2 inh inactive, VDR inhibitor inactive, TDP1 block inactive, PLK1 PBD inh inactive, DT40 TDP1 CPT inactive and DT40 TDP1 no CPT inactive.
COc1cccc(C=NNC(=S)NN=Cc2cccc(OC)c2OC)c1OC was read as VDR inhibitor inactive, PLK1 PBD inh inactive, DT40 TDP1 CPT 4.61µM and DT40 TDP1 no CPT 4.11µM.
Screening CC(NC(=O)Nc1cc(Cl)ccc1Cl)c1c(-n2cccc2)sc2c1CCCC2 (configuration not stated) returned GCN5L2 inh inactive, VDR inhibitor inactive, TDP1 block inactive, DT40 TDP1 CPT inconclusive and DT40 TDP1 no CPT 18µM.
COc1ccc(Cl)cc1NC(=O)CSc1nnc(Cc2cccn2C)n1-c1ccc(F)cc1 was read as GCN5L2 inh inactive, VDR inhibitor inconclusive, PLK1 PBD inh inactive, DT40 TDP1 CPT 26µM and DT40 TDP1 no CPT inconclusive.
